The full list was thinned out, with the strongest signals kept by preference.
Experiments:
Experiment in all cases: glycan array binding signal (z-score within array); higher = stronger binding
Settings in all cases: glycan notation: IUPAC condensed, linker removed
[1] = target: Fuc(a1-2)Gal(b1-3)[Fuc(a1-4)]GlcNAc
In short: (§1)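 The binding signal is a Z-score computed within each array. Data were drawn from 3228 arrays in the Consortium for Functional Glycomics database, restricted to those with a known protein sequence. Scores were averaged over arrays of the same protein sequence at different concentrations or buffers, and over linkers, and negative values can be taken as non-binding.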

[2] = target: Fuc(a1-2)Gal(b1-3)[Fuc(a1-4)]GlcNAc(b1-3)[Fuc(a1-3)[Gal(b1-4)]GlcNAc(b1-6)]Gal(b1-4)Glc
In short: as §1

[3] = target: Fuc(a1-2)Gal(b1-4)Fuc(a1-3)]GlcNAc(b1-2)Man(a1-3)[Fuc(a1-2)Gal(b1-4)[Fuc(a1-3)]GlcNAc(b1-2)Man(a1-6)]Man(b1-4)GlcNAc(b1-4)GlcNAc
In short: as §1

Fuc(a1-2)Gal(b1-4)GlcNAc = target: Fuc(a1-2)Gal(b1-4)GlcNAc
In short: as §1

[4] = target: Fuc(a1-2)Gal(b1-4)GlcNAc(b1-6)GalNAc
In short: as §1

[5] = target: Fuc(a1-2)Gal(b1-4)[Fuc(a1-3)]GlcNAc(b1-3)GalNAc
In short: as §1

[6] = target: Fuc(a1-2)Gal6S(b1-3)GlcNAc6S
In short: as §1

[7] = target: Fuc(a1-2)[Gal(a1-3)]Gal(b1-3)GlcNAc
In short: as §1

[8] = target: Fuc(a1-2)[Gal(a1-3)]Gal(b1-4)[Fuc(a1-3)]Glc
In short: as §1

[9] = target: Fuc(a1-2)[GalNAc(a1-3)]Gal(b1-3)GalNAc(b1-3)Gal(a1-4)Gal(b1-4)Glc
In short: as §1

[10] = target: Fuc(a1-2)[GalNAc(a1-3)]Gal(b1-4)GlcNAc(b1-2)Man(a1-3)[Fuc(a1-2)[GalNAc(a1-3)]Gal(b1-4)GlcNAc(b1-2)Man(a1-6)]Man(b1-4)GlcNAc(b1-4)[Fuc(a1-6)]GlcNAc
In short: as §1

[11] = target: Fuc(a1-2)[GalNAc(a1-3)]Gal(b1-4)GlcNAc(b1-3)Gal(b1-4)GlcNAc
In short: as §1

[12] = target: Fuc(a1-2)[GalNAc(a1-3)]Gal(b1-4)[Fuc(a1-3)]GlcNAc(b1-3)GalNAc
In short: as §1

[13] = target: Fuc(a1-3)[Gal(b1-4)]GlcNAc(b1-2)Man
In short: as §1

[14] = target: Fuc(a1-3)[Gal(b1-4)]GlcNAc(b1-3)GalNAc
In short: as §1

[15] = target: Fuc(a1-3)[Gal(b1-4)]GlcNAc(b1-6)GalNAc
In short: as §1

[16] = target: Gal(a1-3)Gal(b1-3)[Fuc(a1-4)]GlcNAc(b1-2)Man(a1-3)[Gal(a1-3)Gal(b1-3)[Fuc(a1-4)]GlcNAc(b1-2)Man(a1-6)]Man(b1-4)GlcNAc(b1-4)GlcNAc
In short: as §1

Gal(a1-4)GlcNAc = target: Gal(a1-4)GlcNAc
In short: as §1

[17] = target: Gal(b1-3)[Neu5Ac(a2-6)]GlcNAc(b1-4)Gal(b1-4)Glc
In short: as §1

Gal(b1-4)Glc6S = target: Gal(b1-4)Glc6S
In short: as §1

[18] = target: Gal(b1-4)GlcNAc(b1-3)Gal(b1-3)GalNAc
In short: as §1

[19] = target: Gal(b1-4)GlcNAc(b1-3)Gal(b1-3)GlcNAc
In short: as §1

[20] = target: Gal(b1-4)GlcNAc(b1-3)Gal(b1-4)GlcNAc
In short: as §1

[21] = target: Gal(b1-4)GlcNAc(b1-3)GalNAc
In short: as §1

[22] = target: Gal(b1-4)GlcNAc(b1-3)[Fuc(a1-3)GlcNAc(b1-6)]Gal(b1-4)Glc
In short: as §1

[23] = target: Gal(b1-4)GlcNAc(b1-3)[GlcNAc(b1-6)]Gal(b1-4)GlcNAc
In short: as §1

Gal3S(b1-3)GlcNAc = target: Gal3S(b1-3)GlcNAc
In short: as §1

[24] = target: Gal3S(b1-3)[Fuc(a1-4)]GlcNAc
In short: as §1

Gal3S6S(b1-4)GlcNAc6S = target: Gal3S6S(b1-4)GlcNAc6S
In short: as §1

Gal4S(b1-4)GlcNAc = target: Gal4S(b1-4)GlcNAc
In short: as §1

Gal6S(b1-4)GlcNAc6S = target: Gal6S(b1-4)GlcNAc6S
In short: as §1

[25] = target: GalNAc(b1-3)Gal(a1-4)Gal(b1-4)GlcNAc(b1-3)Gal(b1-4)Glc
In short: as §1

GalNAc4S6S(b1-4)GlcNAc = target: GalNAc4S6S(b1-4)GlcNAc
In short: as §1

Glc(b1-4)Glc = target: Glc(b1-4)Glc
In short: as §1

GlcA(b1-6)Gal = target: GlcA(b1-6)Gal
In short: as §1

[26] = target: GlcNAc(a1-4)Gal(b1-4)GalNAc
In short: as §1

[27] = target: GlcNAc(b1-2)[GlcNAc(b1-6)]Man(a1-6)[GlcNAc(b1-2)Man(a1-3)]Man(b1-4)GlcNAc(b1-4)GlcNAc
In short: as §1

[28] = target: GlcNAc(b1-2)[GlcNAc(b1-6)]Man(a1-6)[GlcNAc(b1-4)][GlcNAc(b1-2)Man(a1-3)]Man(b1-4)GlcNAc(b1-4)GlcNAc
In short: as §1

[29] = target: GlcNAc(b1-4)GlcNAc(b1-4)GlcNAc(b1-4)GlcNAc(b1-4)GlcNAc(b1-4)GlcNAc
In short: as §1

Kdn(a2-3)Gal(b1-3)GalNAc = target: Kdn(a2-3)Gal(b1-3)GalNAc
In short: as §1

[30] = target: Man(a1-2)Man(a1-3)[Man(a1-6)]Man(a1-6)[Man(a1-2)Man(a1-3)]Man(b1-4)GlcNAc(b1-4)GlcNAc
In short: as §1

[31] = target: Neu5Ac(a2-3)Gal(b1-3)GlcNAc6S
In short: as §1

[32] = target: Neu5Ac(a2-3)Gal(b1-3)[GlcNAc(b1-6)]GalNAc
In short: as §1

[33] = target: Neu5Ac(a2-3)Gal(b1-3)[Neu5Ac(a2-6)]GlcNAc(b1-3)[Fuc(a1-3)[Gal(b1-4)]GlcNAc(b1-6)]Gal(b1-4)Glc
In short: as §1

Neu5Ac(a2-3)Gal(b1-4)Glc = target: Neu5Ac(a2-3)Gal(b1-4)Glc
In short: as §1

[34] = target: Neu5Ac(a2-3)Gal(b1-4)GlcNAc(b1-2)Man
In short: as §1

[35] = target: Neu5Ac(a2-3)Gal(b1-4)GlcNAc(b1-3)Gal(b1-4)GlcNAc(b1-2)Man(a1-3)[Neu5Ac(a2-3)Gal(b1-4)GlcNAc(b1-3)Gal(b1-4)GlcNAc(b1-2)Man(a1-6)]Man(b1-4)GlcNAc(b1-4)GlcNAc
In short: as §1

[36] = target: Neu5Ac(a2-3)Gal(b1-4)GlcNAc(b1-3)Gal(b1-4)GlcNAc(b1-3)Gal(b1-4)GlcNAc(b1-2)Man(a1-3)[Neu5Ac(a2-3)Gal(b1-4)GlcNAc(b1-3)Gal(b1-4)GlcNAc(b1-3)Gal(b1-4)GlcNAc(b1-2)Man(a1-6)]GalNAc
In short: as §1

[37] = target: Neu5Ac(a2-3)Gal(b1-4)GlcNAc(b1-3)[Neu5Ac(a2-3)Gal(b1-4)GlcNAc(b1-6)]GalNAc
In short: as §1

[38] = target: Neu5Ac(a2-3)Gal(b1-4)[Fuc(a1-3)]GlcNAc(b1-2)Man
In short: as §1

[39] = target: Neu5Ac(a2-6)Gal(b1-4)GlcNAc(b1-2)Man(a1-3)[GlcNAc(b1-2)Man(a1-6)]Man(b1-4)GlcNAc(b1-4)GlcNAc
In short: as §1

[40] = target: Neu5Ac(a2-6)Gal(b1-4)GlcNAc(b1-2)Man(a1-3)[Neu5Ac(a2-3)Gal(b1-4)GlcNAc(b1-2)Man(a1-6)]Man(b1-4)GlcNAc(b1-4)GlcNAc
In short: as §1

[41] = target: Neu5Ac(a2-6)Gal(b1-4)GlcNAc(b1-2)Man(a1-3)[Neu5Ac(a2-6)Gal(b1-4)GlcNAc(b1-2)Man(a1-6)]Man(b1-4)GlcNAc(b1-4)[Fuc(a1-6)]GlcNAc
In short: as §1

[42] = target: Neu5Ac(a2-6)Gal(b1-4)GlcNAc6S
In short: as §1

[43] = target: Neu5Ac(a2-6)GlcNAc(b1-4)GlcNAc(b1-4)GlcNAc
In short: as §1

[44] = target: Neu5Ac(a2-8)Neu5Gc(a2-3)Gal(b1-4)GlcNAc
In short: as §1

[45] = target: Neu5Ac9Ac(a2-3)Gal(b1-4)GlcNAc
In short: as §1

[46] = target: Neu5Ac9Ac(a2-6)Gal(b1-4)GlcNAc
In short: as §1

[47] = target: Neu5Gc(a2-3)Gal(b1-4)GlcNAc
In short: as §1

B1: Epa2 (Candida glabrata) (protein)
chain: MGSSHHHHHHSSGLVPRGSHMASSKDPTSFPMGCSPQVLKTQPGLAVKLYSYGHPVPGCAYNTYQYPDFPRSGYKKERKLADITGVNGRIDIDLKPNDPCRVLSGNLPSNYNYQNTLTYTNFTMILYGYFQPKVTGYHTFNLEADDLLFMNLGAGNAFDCCRAESTLDNFGNYQSYSIWGTDKATADLTVFLVSGIYYPIRLFYVNRDNNAVLDFSFSTEFNKEIIHDFTSYFFSASDEEQCPGNI
glycan array binding signal (z-score) [1]: 0.672
glycan array binding signal (z-score) [2]: 0.365
glycan array binding signal (z-score) [3]: 0.533
glycan array binding signal (z-score) (Fuc(a1-2)Gal(b1-4)GlcNAc): -0.046
glycan array binding signal (z-score) [4]: 2.02
glycan array binding signal (z-score) [5]: 4.06
glycan array binding signal (z-score) [6]: 1.81
glycan array binding signal (z-score) [7]: -0.553
glycan array binding signal (z-score) [8]: -0.56
glycan array binding signal (z-score) [9]: -0.252
glycan array binding signal (z-score) [10]: -0.26
glycan array binding signal (z-score) [11]: -0.172
glycan array binding signal (z-score) [12]: 4.26
glycan array binding signal (z-score) [13]: -1.15
glycan array binding signal (z-score) [14]: 0.659
glycan array binding signal (z-score) [15]: 2.23
glycan array binding signal (z-score) [16]: -0.479
glycan array binding signal (z-score) (Gal(a1-4)GlcNAc): 2.5
glycan array binding signal (z-score) [17]: 0.015
glycan array binding signal (z-score) (Gal(b1-4)Glc6S): -0.198
glycan array binding signal (z-score) [18]: 0.503
glycan array binding signal (z-score) [19]: -0.725
glycan array binding signal (z-score) [20]: -0.158
glycan array binding signal (z-score) [21]: -0.071
glycan array binding signal (z-score) [22]: 0.111
glycan array binding signal (z-score) [23]: -1.09
glycan array binding signal (z-score) (Gal3S(b1-3)GlcNAc): -0.16
glycan array binding signal (z-score) [24]: 0.641
glycan array binding signal (z-score) (Gal3S6S(b1-4)GlcNAc6S): 2.14
glycan array binding signal (z-score) (Gal4S(b1-4)GlcNAc): -0.316
glycan array binding signal (z-score) (Gal6S(b1-4)GlcNAc6S): 2.81
glycan array binding signal (z-score) [25]: 1.03
glycan array binding signal (z-score) (GalNAc4S6S(b1-4)GlcNAc): 0.176
glycan array binding signal (z-score) (Glc(b1-4)Glc): 0.058
glycan array binding signal (z-score) (GlcA(b1-6)Gal): 0.586
glycan array binding signal (z-score) [26]: -0.65
glycan array binding signal (z-score) [27]: -0.896
glycan array binding signal (z-score) [28]: -0.884
glycan array binding signal (z-score) [29]: -0.072
glycan array binding signal (z-score) (Kdn(a2-3)Gal(b1-3)GalNAc): 2.25
glycan array binding signal (z-score) [30]: -1.18
glycan array binding signal (z-score) [31]: 0.604
glycan array binding signal (z-score) [32]: -0.044
glycan array binding signal (z-score) [33]: 0.369
glycan array binding signal (z-score) (Neu5Ac(a2-3)Gal(b1-4)Glc): 0.776
glycan array binding signal (z-score) [34]: 3.5
glycan array binding signal (z-score) [35]: 0.377
glycan array binding signal (z-score) [36]: 2.23
glycan array binding signal (z-score) [37]: 3.03
glycan array binding signal (z-score) [38]: -0.325
glycan array binding signal (z-score) [39]: -0.681
glycan array binding signal (z-score) [40]: -0.821
glycan array binding signal (z-score) [41]: -0.149
glycan array binding signal (z-score) [42]: -0.614
glycan array binding signal (z-score) [43]: -0.626
glycan array binding signal (z-score) [44]: -1.11
glycan array binding signal (z-score) [45]: -0.074
glycan array binding signal (z-score) [46]: -0.169
glycan array binding signal (z-score) [47]: -0.248

Source: the supplement of paper PMC8728848
